Screening results from PubChem.
IDE exosite FP – insulin-degrading enzyme (human) exo-site inhibition; P14735; hit rate 6.3% among 17,000; purified IDE, FL-6b probe fluorescence polarization; stronger effect = lower value; z-score at 20 µM;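 active = z-score of -3 or lower, meaning strong loss of probe binding signal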;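 note: His-tagged human IDE residues 42-1019 made in E. coli with 30 nM FL-6b probe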
Active calls of the source: *; ! = not active in a repeat. Many of the other results were omitted from the sample, so hits are more common in it than they were.

SMILES | IDE exosite FP
COC(=O)[C@H]1[C@H](CO)[C@H]2Cn3c(ccc(-c4ccncc4)c3=O)[C@H]2N1Cc1ccccc1F | 0.896
Cc1cccc(-c2ccc(C3[C@@H]4CNC[C@H]3N4)cc2)c1 (stereo not given in full) | 0.37
O=C(Nc1ccccc1F)N1CCCCN2[C@H](CO)[C@H](c3ccc(C#Cc4ccccc4)cc3)[C@@H]2C1 | -1.69
CN1CCN(C(=O)[C@@H]2[C@@H](CO)[C@@H]3Cn4c(ccc(-c5ccncc5)c4=O)[C@@H]3N2CC2CC2)CC1 | 1.2
O=C(C1CCOCC1)N1CC(=O)N2[C@@H](CO)[C@H](c3ccc(C4=CCCC4)cc3)[C@@H]2C1 | 1.12
O=C(Cc1ccccc1)N1CC(=O)N2[C@H](C1)[C@@H](c1ccc(C#CCc3ccccc3)cc1)[C@@H]2CO | -1.64
COCC(=O)N1CC(=O)N2[C@H](C1)[C@H](c1ccc(C#CC3CC3)cc1)[C@@H]2CO | 1.04
COc1ccccc1CNC(=O)C[C@@H]1C[C@@H]2c3cc(NC(=O)C4CCC4)ccc3O[C@@H]2[C@H](CO)O1 | 0.331
O=C(CN1CCOCC1)N1CC(=O)N2[C@H](CO)[C@@H](c3ccc(-c4cccc(F)c4)cc3)[C@H]2C1 | 1.21
COCC(=O)N1[C@H](CO)[C@H](c2ccccc2-c2ccccc2)[C@@H]1C#N | 2.67
O=C1CNC[C@@H]2[C@@H](c3ccc(C4=CCCCC4)cc3)[C@H](CO)N12 | 0.487
CCC(=O)N1CC(=O)N2[C@H](CO)[C@H](c3ccc(C#CCc4ccccc4)cc3)[C@@H]2C1 | -5.83*
CN(C[C@H]1[C@H](c2ccccc2)[C@@H](CO)N1C(=O)c1ccccc1)C(=O)C1CCC1 | 2.73
CC(C)NC[C@H]1[C@H](c2ccc(C3=CCCCC3)cc2)[C@@H](CO)N1C(=O)NC(C)C | 5.75
CN(C)CCCNC(=O)[C@H]1[C@H](CO)[C@H]2Cn3c(ccc(-c4cccnc4)c3=O)[C@@H]1N2C(=O)CC1CC1 | 0.337
CCc1cnc(N2[C@H](CO)[C@@H](c3ccc(C#Cc4ccccc4F)cc3)[C@@H]2C#N)s1 | -0.233
O=C(CN1CCOCC1)N1CC(=O)N2[C@H](C1)[C@H](c1ccc(C3=CCCCC3)cc1)[C@@H]2CO | -0.859
N#C[C@@H]1[C@H](c2ccc(-c3cccnc3)cc2)[C@H](CO)N1C(=O)C1CCOCC1 | 0.955
COc1ccccc1-c1ccc([C@@H]2[C@H](CO)N3CCCCN(C(=O)c4ccncc4)C[C@@H]23)cc1 | -13.1*
COc1cccc(CN2CCCCN3[C@H](CO)[C@H](c4ccc(-c5cccc(C#N)c5)cc4)[C@@H]3C2)c1 | 0.952
CCCNC(=O)N1CCC2(CC1)CN(C(=O)CC1CC1)[C@@H](CO)c1c2c2ccc(OC)cc2n1C | -1.09
O=C(CN1CCOCC1)N1CCCCN2[C@H](CO)[C@@H](c3ccc(C#Cc4ccccc4F)cc3)[C@H]2C1 | -3.9*
CCCC#Cc1ccc([C@@H]2[C@H]3CN(C(=O)Cc4cccnc4)CC(=O)N3[C@H]2CO)cc1 | -4.26*
C/C=C/c1ccc(C2[C@H]3CNC[C@@H]2N3Cc2cc(OC)cc(OC)c2)cc1 (stereo not given in full) | 2.19
OC[C@@H]1[C@H](c2ccccc2)C2(CN(CCC(F)(F)F)C2)N1Cc1nccs1 | 0.0824
SMILES | IDE exosite FP
CCCNC(=O)N1[C@@H]2CNC[C@H]1C2c1ccc(-c2ccc(C)cc2)cc1 (stereo not given in full) | -3.16*!
CC(C)CC#Cc1ccc([C@@H]2[C@H](CO)N3C(=O)CN(C(=O)Nc4ccc(F)cc4)C[C@@H]23)cc1 | 4.03
CCCC#Cc1ccc([C@@H]2[C@@H](CO)N3C(=O)CN(C(=O)Cc4cccnc4)C[C@@H]23)cc1 | -1.62
O=C(C[C@H]1C[C@H]2c3cc(NC(=O)CC4CC4)ccc3O[C@H]2[C@H](CO)O1)NCC1CC1 | 1.42
N#C[C@@H]1N[C@H](CO)[C@H]1c1ccc(-c2ccccc2F)cc1 | 2.75
Cc1cccc(-c2ccc([C@H]3[C@@H](CO)N4CCCCN(S(=O)(=O)c5cn(C)cn5)C[C@@H]34)cc2)c1 | 0.53
CCN1CC(=O)N2[C@H](C1)[C@@H](c1ccc(-c3ccccc3F)cc1)[C@@H]2CO | -2.61
O=C(NC1CCCC1)N1CC(=O)N2[C@H](C1)[C@@H](c1ccc(-c3cccnc3)cc1)[C@@H]2CO | -5.77*
Cc1ccccc1-c1ccc([C@H]2[C@H](CO)N3CCCCN(S(=O)(=O)c4cn(C)cn4)C[C@@H]23)cc1 | -7.09*
O=S(=O)(c1ccccc1)N1CCCCN2[C@H](C1)[C@@H](c1ccc(-c3cncnc3)cc1)[C@@H]2CO | 4.58
C/C=C/c1cnc2c(c1)C(=O)N([C@@H](C)CO)C[C@@H](C)[C@H](CN(C)CC1CCOCC1)O2 | 0.0919
CN1CCCCN2[C@@H](CO)[C@H](c3ccc(C#Cc4ccccc4F)cc3)[C@@H]2C1 | -4.4*
CN(C)C(=O)c1cc2c(c(-c3cccc(C4=CCCCC4)c3)n1)[C@H](CCO)N(S(C)(=O)=O)C2 | 1.16
CCS(=O)(=O)N1CCCCN2[C@H](CO)[C@H](c3ccc(-c4ccc(C(=O)N(C)C)cc4)cc3)[C@H]2C1 | 0.469
O=C(Nc1cccc(F)c1)N1CC(=O)N2[C@H](CO)[C@H](c3ccc(-c4cccc(F)c4)cc3)[C@H]2C1 | 0.29
Cc1ccccc1-c1ccc([C@@H]2[C@H]3CN(S(C)(=O)=O)CC(=O)N3[C@H]2CO)cc1 | -5.1*
COc1ccc(-c2ccc([C@@H]3[C@@H](CO)N4C(=O)CN(C(=O)C5CCOCC5)C[C@H]34)cc2)cc1 | 1.63
CS(=O)(=O)N1CC(=O)N2[C@H](CO)[C@@H](c3ccc(C#Cc4cccc(F)c4)cc3)[C@H]2C1 | -1.13
O=C1CNC[C@H]2[C@H](c3ccc(C#CC4CCCCC4)cc3)[C@@H](CO)N12 | -1.26
CCC(=O)N[C@@H]1CC[C@H](CC(=O)NCc2ccccc2F)O[C@@H]1CO | 0.952
O=C(C1CCOCC1)N1CC(=O)N2[C@@H](CO)[C@H](c3ccc(Br)cc3)[C@@H]2C1 | 4.19
COc1cccc(-c2ccc([C@H]3[C@@H](C#N)N(C(=O)c4ccccn4)[C@@H]3CO)cc2)c1 | -4.3*
O=C(c1cnccn1)N1CC(=O)N2[C@H](CO)[C@H](c3ccc(-c4cccc(F)c4)cc3)[C@@H]2C1 | -0.306
O=C(c1ccccn1)N1C[C@@H]2N[C@H](C1)C2c1ccc(-c2ccccc2F)cc1 (stereo not given in full) | -5.84*!
O=C(Nc1ccccc1F)N1CCCCN2[C@H](CO)[C@H](c3ccc(C4=CCCC4)cc3)[C@H]2C1 | 2.11
C[C@@H]1CC=CCCNC(=O)[C@@H](Cc2ccccc2)N(C)C(=O)c2ccccc2O1 (mixture of isomers) | 1.61
COc1cccc(C#Cc2ccc([C@@H]3[C@H](C#N)N(C(=O)C4CCC4)[C@H]3CO)cc2)c1 | 4.18
COc1ccc(NC(=O)N2CC(=O)N3[C@H](CO)[C@H](c4ccc(/C=C/c5ccccc5)cc4)[C@@H]3C2)cc1 | -1.18
Cc1ccccc1S(=O)(=O)N1CCCCN2[C@@H](CO)[C@H](c3ccc(-c4cccnc4)cc3)[C@@H]2C1 | 2.34
CN(C)CC(=O)N1C[C@@H]2N[C@H](C1)C2c1ccc(/C=C/c2ccccc2)cc1 (stereo not given in full) | -5.64*!
